Compound activity deposited in PubChem by several laboratories.
Mtb FBA inh: inhibits M. tuberculosis FBA enzyme; AID 588726; actives 2.3% (n = 360,000); P9WQA3; purified M. tuberculosis FBA, fluorescence read-out; inhibition, % at 1 µM; in the data active = inhibition above about 27%
Target sequence (P9WQA3 whole entry, looked up): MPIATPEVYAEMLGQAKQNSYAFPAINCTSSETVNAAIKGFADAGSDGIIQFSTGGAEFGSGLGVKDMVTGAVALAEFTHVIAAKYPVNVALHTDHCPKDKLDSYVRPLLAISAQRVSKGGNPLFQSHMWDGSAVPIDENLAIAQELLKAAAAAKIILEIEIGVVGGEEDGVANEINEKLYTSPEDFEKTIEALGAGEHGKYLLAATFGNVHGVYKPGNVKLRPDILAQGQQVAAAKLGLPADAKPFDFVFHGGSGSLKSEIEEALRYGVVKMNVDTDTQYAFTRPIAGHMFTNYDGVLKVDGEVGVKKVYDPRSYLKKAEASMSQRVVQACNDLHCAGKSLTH
BioA inh: BioA (M. tuberculosis) enzyme inhibition | purified M. tuberculosis BioA enzyme, plate reader | actives 0.096% (n = 360,000) | inhibition, % at 9.99 µM; in the data active = inhibition above about 40%
FadD28 binding: inhibitors of Mycobacterium tuberculosis FadD28 bisubstrate binding; FadD28 bisubstrate probe binding, fluorescence polarization; inhibition, % at 12.5 µM; actives 0.22% (n = 360,000); AID 588549; in the data active = inhibition above about 8.5%, passing the limit was not always enough
GDH-TPI inh: counter-screen for M. tuberculosis FBA inhibitors: GDH-TPI coupled enzymes; actives 1.2% (n = 360,000); GDH-TPI coupled enzyme counterscreen, NADH absorbance; inhibition, % at 4.8 µM; in the data active = inhibition above about 30%
Rv3671c inh: inhibitors of M. tuberculosis serine protease Rv3671c. AID 2606. actives 0.048% (n = 320,000). inhibition, % at 5.96 µM. P9WHR9; in the data active = inhibition above about 38%;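 note: extracellular domain of Rv3671c used as enzyme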
Large screens that a line does not name were inactive. Compounds with a hit are over-represented: about 3% of the library has one in this group of screens.

Cc1cc(OC(C)C(=O)NCc2cccnc2)c2c(C)c(Cc3ccccc3)c(=O)oc2c1 (stereo unspecified)	none
COc1cccc(NC(=O)N(C)C[C@H]2OCc3ccccc3-c3ccccc3C(=O)N([C@H](C)CO)C[C@H]2C)c1	none (no result: Mtb FBA inh, FadD28 binding, GDH-TPI inh, Rv3671c inh)
O=C(O)c1ccc(NS(=O)(=O)c2ccc3c(c2)C2C=CCC2C(c2ccccc2F)N3)cc1 (stereo unspecified)	FadD28 binding 43 (no result: BioA inh, Rv3671c inh)
CCCCOc1ccc(C(=O)N/C(=C/C=C/c2ccccc2)C(=O)NCCCO)cc1	none (no result: BioA inh)
Cn1c(=O)c2cc(NC(=O)NCCc3ccccc3)ccc2n1Cc1ccc(F)cc1	Mtb FBA inh 185.6 (no result: Rv3671c inh)
Cc1ccc(NC(=O)CNc2ccccc2N2CCCC2=O)cc1S(=O)(=O)N1CCCCC1	FadD28 binding 42
CC(C)C#Cc1ccc2c(c1)O[C@H](CN(C)C(=O)Cc1ccccn1)[C@H](C)CN([C@@H](C)CO)S2(=O)=O	none (no result: Mtb FBA inh, FadD28 binding, GDH-TPI inh, Rv3671c inh)
C[C@@H]1CN([C@H](C)CO)S(=O)(=O)c2ccc(C3=CCCCC3)cc2O[C@@H]1CN(C)C(=O)c1ccccc1	none (no result: Mtb FBA inh, FadD28 binding, GDH-TPI inh, Rv3671c inh)
CN1CC(C(=O)O)Cc2c1ccc1ccccc21 (stereo unspecified)	Mtb FBA inh 102.3
COc1cccc(-c2nc3ccccc3s2)c1O	none
Cc1c(CC(=O)NCC(=O)N[C@H](Cc2ccccc2)C(=O)O)c(=O)oc2cc(O)ccc12	none (no result: Mtb FBA inh)
Fc1ccc(-c2ccnc3nc(N4CCOCC4)nn23)cc1	Mtb FBA inh 51.5
Cc1c(Cc2ccccc2)c(=O)oc2c(C)c(OC(C)C(=O)NCC3CCC(C(=O)O)CC3)ccc12 (stereo unspecified)	none
COc1nc(NCCc2ccc(OC)c(OC)c2)nc(OC)n1	none
CCOC(CCNC(=O)CCC(=O)Nc1ccc2nc(N3CCN(C)CC3)cc(C)c2c1)OCC	none (no result: FadD28 binding)
O=C(NCc1nc2ccccc2[nH]1)C1=C[C@H](c2ccc(Br)cc2)C[C@H](OCCCCO)O1	none (no result: Mtb FBA inh, FadD28 binding, GDH-TPI inh, Rv3671c inh)
CCC1=[N+](CC(=O)c2ccc(C)cc2)CCn2cccc21	GDH-TPI inh 35
CCNC(=O)C[C@@H]1CC[C@@H]2[C@@H](COc3ccc(NC(=O)Nc4ccccc4OC)cc3C(=O)N2C)O1	none (no result: Mtb FBA inh, FadD28 binding, GDH-TPI inh, Rv3671c inh)
COc1ccccc1C#Cc1ccc([C@@H]2[C@@H](CO)N3CCCCN(C(=O)C4CCCC4)C[C@H]23)cc1	none (no result: Mtb FBA inh, FadD28 binding, GDH-TPI inh, Rv3671c inh)
O=c1c2ccccc2n(CC(O)CN2CCCCC2)c2ccccc12 (stereo unspecified)	Mtb FBA inh 109
CCC(C)NC(=O)c1cc2cc3ccc(OC)cc3nc2s1 (stereo unspecified)	Mtb FBA inh 110
OCCN1CCN(c2ncnc3c2sc2nc(N4CCOCC4)c4c(c23)CCC4)CC1	GDH-TPI inh 44
O=C(O)c1ccc2c(c1)C1C=CCC1C(c1cc3c(cc1Br)OCO3)N2 (stereo unspecified)	none (no result: BioA inh)
O=C(NCCN1CCc2ccccc2C1)Nc1ccc([N+](=O)[O-])cc1	GDH-TPI inh 40
CC(=O)N1N=C(c2ccccc2)CC1c1ccccc1 (stereo unspecified)	none
CC(C)c1cn(CC[C@H]2CC[C@@H](NS(=O)(=O)c3ccccc3)[C@@H](CO)O2)nn1	none (no result: Mtb FBA inh, FadD28 binding, GDH-TPI inh, Rv3671c inh)
CCN1CCN(c2cc(C)c3cc(NC(=O)CCC(=O)N4CCN(c5ccccc5)CC4)ccc3n2)CC1	none
O=C(N/N=C/c1ccc(-c2cccc(C(F)(F)F)c2)o1)c1ccccc1Br	GDH-TPI inh 54 (no result: BioA inh)
COc1cccc(NC(=O)Cn2c(=O)oc3ccccc32)c1	FadD28 binding 39 (no result: BioA inh)
Cc1nn(-c2ccccc2)c2c1cc1c(=O)n(C)c(=O)nc-1n2-c1ccccc1F	Mtb FBA inh 164
COc1ccc(/C=C(/NC(=O)c2ccccc2)C(=O)N/N=C/c2ccc3c(c2)OCO3)cc1OC	GDH-TPI inh 64.5 (no result: Rv3671c inh)
CC(C)(C)c1csc(NC(=O)Cn2c(=O)oc3ccccc32)n1	FadD28 binding 11
COCCCNC(=S)NCCNc1nc2cc(C)cc(C)c2cc1C#N	none (no result: BioA inh)
Cc1c(C)c2ccc(OCC(=O)N[C@@H](Cc3c[nH]c4ccccc34)C(=O)O)cc2oc1=O	none
